23 molecules from PubChem BioAssay (NCI) can be followed below.

The panel holds about 83,000 compounds, 20% with a hit somewhere; the sample as a whole holds those more often.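 Assay: single dose, 48 h. Readout: percent growth (0 = no net growth; negative = cell death). Active: <10.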 A number with no mark means an inactive call. Activity calls are given as the source filed them.

Holding throughout (assay): NCI-60 one-dose screen, 48 h (100 = growth as untreated, 0 = no growth, -100 = all killed)
Common to all, as to settings: 10 µM unless noted

In assay [1] the test system is BT-549 breast.
Assay [2] has as its system MDA-MB-435 melanoma.
In assay [3] the test system is SW-620 colon.
For assay [4], the system named is MCF7 breast.
Assay [5] relates to HCT-116 colon.
In assay [6] the test system is HCC-2998 colon.
Assay [7] relates to KM12 colon.

For `COc1cc(OC)c(C2SCC(=O)N2Nc2ncnc3ccccc23)cc1OC` (stereo unspecified), the growth in assay [1] was 105%; in assay [2], 103%; in assay [3], 105%; in assay [4], 91.8%; in assay [5], 107%; in assay [6], 111%. For the same molecule, in assay [7], the growth is 107%.
With `COc1cc2nc(-c3ccc(C)cc3)cc(OCCCNCC3CCCO3)c2cc1OC` (stereo unspecified), the growth in assay [1] was 98.5%; in assay [2] it was 54.3%; in assay [3], 77.5%; in assay [4], 59.7%; in assay [5], 40.7%; in assay [6] it was 83.4%. In assay [7], the growth is 60%.
For `CCCC(=O)NC(c1ccc2c(c1)OC(F)(F)O2)c1cc(C)c2cccnc2c1O` (stereo unspecified), the growth in assay [1] is 37.9%; in assay [2] it was 22.9%; in assay [3], 30.3%; in assay [4], 24.1%; in assay [5], 26.2%; in assay [6], 53.3%. Further, the growth in assay [7] was 21.4%.
`Nc1cc(-c2c[nH]c3ccc(Cl)cc23)nc2cc(-c3c[nH]c4ccc(Cl)cc34)nn12`: the growth in assay [1] was 87.5%; in assay [2], 57.7%; in assay [3] it was 15.7%; in assay [4], 14.4%; in assay [5] it was 27.7%; in assay [6], 20.1%. In assay [7], the growth is 12.7%.
Turning to `CN(C)CCCOc1c2ccc(Cl)cc2nc2c1oc1ccc(Cl)cc12`, the growth in assay [1] is 45.6%; in assay [2], -10.2% (active); in assay [3], -82.9% (active); in assay [4], -80.9% (active); in assay [5], 10.8%; in assay [6], -67.9% (active). The growth in assay [7] was -62.3% (active).
As for `CCN1C(=S)N(CC)C2C1NN=C1SC(c3ccccc3)=CC(=O)N12` (stereo unspecified), the growth in assay [1] was 106%; in assay [2] it was 59%; in assay [3], 111%; in assay [4], 95.4%; in assay [5] it was 104%; in assay [6], 111%. Besides, the growth in assay [7] is 94.3%.
For the molecule `COc1ccc(COc2ccc(/C=C3/C(=O)Nc4cc(Cl)ccc43)cc2)cc1`, the growth in assay [1] is 102%; in assay [2], 97.6%; in assay [3], 95.7%; in assay [4] it was 82.1%; in assay [5] it was 101%; in assay [6], 100%. In assay [7], the growth was 101%.
For the molecule `CC(C)(C)Nc1nc2c(OCCc3ccccc3)cccn2c1-c1ccc(O)cc1`, the growth was 85.4% in assay [1]; 72.5% in assay [2]; 69% in assay [3]; 45.4% in assay [4]; 38.2% in assay [5]; 52.2% in assay [6]. Also, in assay [7], the growth is 38.2%.
For `COc1cc2nc(-c3ccc(C(F)(F)F)cc3)cc(OCCCNCC3CCCO3)c2cc1OC` (stereo unspecified), the growth is 66.3% in assay [1]; 5.88% (active) in assay [2]; 16.3% in assay [3]; 13% in assay [4]; 22.6% in assay [5]; 54.4% in assay [6]. Moreover, the growth in assay [7] is 27.3%.
Consider `NS(=O)(=O)c1cccc(Nc2nc(SCC(=O)c3ccc(Cl)cc3)nc3ccccc23)c1`, for which the growth is 26.1% in assay [1]; 77.6% in assay [2]; 79.3% in assay [3]; 65.6% in assay [4]; 76.4% in assay [5]; 112% in assay [6]. For the same molecule, the growth in assay [7] is 71.7%.
As for `COc1ccc(-c2csc(N/N=C/c3c(-c4ccc(S(C)(=O)=O)cc4)nc4ccccn34)n2)cc1`, the growth is 115% in assay [1]; 101% in assay [2]; 107% in assay [3]; 89.1% in assay [4]; 104% in assay [5]; 115% in assay [6]. In addition, the growth in assay [7] is 103%.
On to `Cc1nc2cnc(N)c(C#Cc3cncc(C(=O)Nc4ccc(Cl)c(C(F)(F)F)c4)c3)c2nc1C`, for which the growth in assay [1] was 86.7%; in assay [2] it was 41%; in assay [3] it was -18.9% (active); in assay [4], -67.5% (active); in assay [5], 15.4%; in assay [6] it was 60.4%. Further, in assay [7], the growth was 3.01% (active).
With `COc1ccc(-c2nc3ccc(-c4nnc(SCC(=O)Nc5ccc(C(=O)/C=C/c6ccc(Cl)cc6)cc5)o4)cc3[nH]2)cc1OC`, the growth in assay [1] was 106%; in assay [2], 106%; in assay [3], 105%; in assay [4], 75.9%; in assay [5], 101%; in assay [6] it was 124%. In assay [7], the growth is 104%.
Regarding `Nc1c(C(=O)Nc2ccc(C(F)(F)F)cc2)sc2nc(-c3cnccn3)cc(-c3cccs3)c12`, the growth was 22.5% in assay [1]; 95.4% in assay [2]; 103% in assay [3]; 75.8% in assay [4]; -62.1% (active) in assay [5]; 108% in assay [6]. For the same molecule, in assay [7], the growth was 95.6%.
For the molecule `N#Cc1nc(-c2ccccc2)oc1N1CC[C@@H](CO)C1`, the growth in assay [1] is 117%; in assay [2], 99%; in assay [3], 99%; in assay [4] it was 70.5%; in assay [5], 103%; in assay [6], 110%. Also, the growth in assay [7] was 111%.
In the case of `Clc1ccc2oc3c(NCCCn4ccnc4)c4ccccc4nc3c2c1`, the growth was 76.9% in assay [1]; 26.7% in assay [2]; 16.9% in assay [3]; 8.8% (active) in assay [4]; 11.2% in assay [5]; 55.2% in assay [6]. For the same molecule, the growth in assay [7] was 30.9%.
Consider `COc1ccc(-c2nc3ccc(-c4nnc(SCC(=O)Nc5ccc(C(C)=O)cc5)o4)cc3[nH]2)cc1`, for which the growth in assay [1] was 112%; in assay [2] it was 102%; in assay [3], 103%; in assay [4], 77.1%; in assay [5], 109%; in assay [6], 111%. For the same molecule, the growth in assay [7] is 105%.
Take `OC1CCN(CCCOc2c3ccccc3nc3c2oc2ccc(Cl)cc23)CC1`: the growth is 57.1% in assay [1]; -40.6% (active) in assay [2]; 2.39% (active) in assay [3]; 2.99% (active) in assay [4]; 15.9% in assay [5]; 21.9% in assay [6]. In addition, the growth in assay [7] was 1.06% (active).
`O=C(CSc1nc2sc3c(c2c(=O)n1-c1ccc(Cl)cc1)CCCC3)NNC(=O)Nc1cccc(C(F)(F)F)c1`: the growth in assay [1] is 54%; in assay [2], 24.5%; in assay [3] it was 22.1%; in assay [4] it was 16.7%; in assay [5], 5.54% (active); in assay [6], 38.9%. In addition, in assay [7], the growth is 11%.
Turning to `O=C(CSc1nc2sc3c(c2c(=O)n1-c1ccc(Cl)cc1)CCCC3)N/N=C/c1ccc(F)cc1`, the growth is 116% in assay [1]; 86.9% in assay [2]; 61.9% in assay [3]; 74.7% in assay [4]; 99.7% in assay [5]; 112% in assay [6]. The growth in assay [7] was 90.1%.
Consider `CN(C)CCCNc1c2ccccc2nc2c1oc1ccc(Cl)cc12`, for which the growth is 57.9% in assay [1]; 33.5% in assay [2]; 9.93% (active) in assay [3]; -25.7% (active) in assay [4]; 22.5% in assay [5]; -43.7% (active) in assay [6]. Further, the growth in assay [7] is 25.5%.
Take `CS(=O)(=O)c1ccc(-c2nc3ccccn3c2-c2nc3ccc([N+](=O)[O-])cc3[nH]2)cc1`: the growth is 122% in assay [1]; 94.5% in assay [2]; 93.2% in assay [3]; 85.2% in assay [4]; 97% in assay [5]; 105% in assay [6]. Further, in assay [7], the growth was 93.8%.
As for `O=C(NNc1nc2cc(F)ccc2n2c(CN3CC4(COC4)C3)ccc12)c1cnccn1`, the growth in assay [1] was 36.4%; in assay [2], 35.2%; in assay [3], 27.1%; in assay [4] it was 13.6%; in assay [5], 22%; in assay [6], 57.3%. The growth in assay [7] was 23%.
